For assay [1], the system named is zebrafish Peroxisome Proliferator-activated Receptor gamma (PPARg), gene 557037. Kind of assay: ATG_zfPPARg_XSP2: Attagene TRANS-FACTORIAL Multi-Species (XSP2) HepG2 Assay for zebrafish Peroxisome Proliferator-activated Receptor gamma (PPARg) (AID 2283833).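 Further: actives increase reporter signal over DMSO so AC50 reflects activation.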 The method in brief:
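HepG2 cells transiently transfected with multiplexed GAL4-UAS reporter units expressing chimeric NR-Gal4 receptors, dosed 24 h. Reporter mRNA quantified by RT-PCR, fluorescent labelling, HpaI digestion and capillary electrophoresis; gain of signal fitted against DMSO.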

Assay [2] concerns turtle Thyroid Hormone Receptor, alpha (TRa), gene 101949057. The experiment in a line: ATG_trTRa_XSP2: Attagene TRANS-FACTORIAL Multi-Species (XSP1) HepG2 Assay for turtle Thyroid Hormone Receptor, alpha (TRa) (AID 2283834).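 Further: hits raise reporter mRNA over the DMSO baseline so AC50 marks activators.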 The method, boiled down: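 HepG2 cells transiently transfected with GAL4-UAS reporter units for chimeric turtle TRa-Gal4; mRNA measured 24 h after dosing by RT-PCR and capillary electrophoresis fluorescence, gain of signal fitted against DMSO.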

Assay [3] is described as follows: ATG_M_61_XSP2: Attagene TRANS-FACTORIAL Multi-Species (XSP2) HepG2 Assay for M61 Transcription Factor (Internal Marker) (AID 2283835; active means hit-call score of the fitted dose curve at least 0.9, where 1 is the maximum; inactive means score below 0.9;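 further: active means a rise in signal above the DMSO baseline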). The method, boiled down: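 HepG2 cells transiently transfected with multiple GAL4-UAS reporter units; reporter mRNA measured 24 h after dosing by RT-PCR, fluorescent labelling and capillary electrophoresis. Medium contained 3 nM 6-alpha-fluorotestosterone and 1.5 nM norgestrel; internal marker, DMSO baseline.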

Assay [4] concerns the target human Thyroid hormone Receptor alpha (TRa), THRA (gene 7067) (UniProt P10827). Kind of assay: ATG_hTRa_XSP2: Attagene TRANS-FACTORIAL Multi-Species (XSP2) HepG2 Assay for human Thyroid hormone Receptor alpha (TRa) (AID 2283838). The method in brief: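 HepG2 cells transiently transfected with multiplexed GAL4-UAS reporter units and exogenous NR-GAL4 chimeras; 24 h chemical exposure with 3 nM 6-alpha-fluorotestosterone and 1.5 nM norgestrel present. Reporter mRNA measured by RT-PCR, FAM labelling, HpaI digestion, capillary electrophoresis; gain-of-signal versus DMSO.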

In assay [5] the target is human Thyroid hormone Receptor beta (TRb), THRB (gene 7068) (UniProt P10828). The experiment in a line: ATG_hTRb_XSP2: Attagene TRANS-FACTORIAL Multi-Species (XSP2) HepG2 Assay for human Thyroid hormone Receptor beta (TRb) (AID 2283840).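 Further: actives raise reporter mRNA so potency reflects agonist-like gain of signal.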 The method in brief: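 HepG2 transiently transfected with a multi-species panel including a human TRb–Gal4 chimera driving Gal4-UAS reporters; medium contained 3 nM 6-alpha-fluorotestosterone and 1.5 nM norgestrel. 24 h dosing; RT-PCR/capillary electrophoresis readout; positive-direction fit vs DMSO.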
human Thyroid hormone Receptor beta (TRb), THRB (gene 7068), sequence (P10828 whole entry, looked up, the tested form may be a part): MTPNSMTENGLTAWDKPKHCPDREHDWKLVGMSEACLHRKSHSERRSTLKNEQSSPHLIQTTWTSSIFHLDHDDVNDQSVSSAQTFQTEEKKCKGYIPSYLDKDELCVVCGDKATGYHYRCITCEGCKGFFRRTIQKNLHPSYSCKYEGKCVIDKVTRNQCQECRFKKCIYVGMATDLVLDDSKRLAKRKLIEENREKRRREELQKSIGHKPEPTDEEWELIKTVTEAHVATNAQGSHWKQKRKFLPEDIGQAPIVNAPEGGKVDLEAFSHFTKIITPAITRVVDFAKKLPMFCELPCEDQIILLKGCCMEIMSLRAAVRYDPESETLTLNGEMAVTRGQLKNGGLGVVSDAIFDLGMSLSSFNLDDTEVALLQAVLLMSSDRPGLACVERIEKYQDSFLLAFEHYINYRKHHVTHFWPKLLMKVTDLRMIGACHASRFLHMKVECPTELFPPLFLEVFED

The subject of assay [6] is Sodium/Iodide Symporter (NIS), SLC5A5 (gene 6528). Kind of assay: CPHEA_Stoker_NIS_Inhibition_RAIU: CPHEA's Radioactive Iodide Uptake (RAIU) Assay for Sodium/Iodide Symporter (NIS) Inhibition, Stoker and Laws Labs (AID 2283841). The method, boiled down: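 Test chemicals, six concentrations from 0.001 to 100uM in 0.5% DMSO, were co-incubated with carrier-free 125I (final 329pM) on hNIS-HEK293T-EPA monolayers in pH 7.4 HEPES-buffered HBSS. Plates stood 2 hours at room temperature, then were washed cold and counted.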

Assay [7] in a line: CPHEA_Stoker_NIS_Cytotoxicity: Cytotoxicity Assessment for CPHEA's Radioactive Iodide Uptake (RAIU) Assay for Sodium/Iodide Symporter (NIS) Inhibition, Stoker and Laws Labs (AID 2283897).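 On AC50: active means loss of ATP signal versus DMSO meaning cytotoxicity.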 The method, boiled down: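 Viability in hNIS-HEK293T-EPA cells is scored as a drop in luciferase-detected ATP following 2-hour room-temperature exposure (0.001–100uM; triplicate wells, three cell passages), with DMSO as negative control.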

Assay [8] concerns the target frog Thyroid hormone Receptor alpha (TRa), thra-a (gene 397942) (UniProt P15204). Kind of assay: ATG_frTRa_XSP2: Attagene TRANS-FACTORIAL Multi-Species (XSP2) HepG2 Assay for frog Thyroid hormone Receptor alpha (TRa) (AID 2283839).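 On AC50: AC50 reflects induction of frog TRa-driven reporter mRNA above DMSO baseline.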 The method in brief:
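HepG2 transiently transfected with multiplexed GAL4-UAS reporters driven by frog TRa-Gal4 chimeras; 24 h chemical exposure. Reporter mRNA quantified by RT-PCR, FAM labelling, HpaI digestion and capillary electrophoresis; gain of signal versus DMSO.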

Assay [9] can be described thus: ATG_XTT_Cytotoxicity_XSP2: Cytotoxicity Assessment in the Attagene TRANS-FACTORIAL Multi-Species (XSP2) HepG2 Assay (AID 2283837). The method, boiled down: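 HepG2 cells, transiently transfected with multiple reporter constructs, exposed to chemical for 24 h. Cell number assessed with XTT fluorescence read-out; loss of signal fitted relative to DMSO.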
Assay [10] is described as follows: CEETOX_H295R_OHPREG_noMTC: CeeTox H295R High-throughput Steroidogenesis Assay for OH-Pregnenolone (OHPREG), maximum tolerated concentration (MTC) filtered results only (AID 2283912; active means hit-call score of the fitted dose curve at least 0.9, where 1 is the maximum; inactive means score below 0.9). To be noted: actives raise or lower the signal. The method in brief:
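H295R cells prestimulated 48 h with 10 uM forskolin, then exposed 48 h to compound (0.1% DMSO). 17alpha-hydroxypregnenolone in medium measured by MTBE extraction and HPLC-MS/MS; bidirectional fit vs DMSO, concentrations not MTT/MTC-filtered.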

Assay [11] is described as follows: CEETOX_H295R_OHPROG_noMTC: CeeTox H295R High-throughput Steroidogenesis Assay for OH-Progesterone (OHPROG), maximum tolerated concentration (MTC) filtered results only (AID 2283914; active means hit-call score of the fitted dose curve at least 0.9, where 1 is the maximum; inactive means score below 0.9). To be noted: actives raise or lower the signal. The method, boiled down: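 H295R cells prestimulated 48 h with 10 uM forskolin, then exposed 48 h to chemical (0.1% DMSO final). 17alpha-hydroxyprogesterone in medium quantified by HPLC-MS/MS after MTBE extraction; bidirectional fitting versus DMSO, concentrations not MTC-filtered.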

Assay [12] can be described thus: CEETOX_H295R_ANDR_noMTC: CeeTox H295R High-throughput Steroidogenesis Assay for Androstenedione (ANDR), maximum tolerated concentration (MTC) filtered results only (AID 2283915; active means hit-call score of the fitted dose curve at least 0.9, where 1 is the maximum; inactive means score below 0.9). To be noted: actives raise or lower the signal. The method in brief:
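H295R cells, passage 10 or below, prestimulated 48 h with 10 uM forskolin, then exposed 48 h to chemical in 0.1% DMSO. Medium androstenedione extracted with MTBE, quantified by HPLC-MS/MS; concentrations not MTC-filtered; bidirectional fit versus DMSO.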

The nature of assay [13]: CEETOX_H295R_ESTRADIOL_noMTC: CeeTox H295R High-throughput Steroidogenesis Assay for Estradiol, maximum tolerated concentration (MTC) filtered results only (AID 2283919; active means hit-call score of the fitted dose curve at least 0.9, where 1 is the maximum; inactive means score below 0.9). To be noted: actives raise or lower the signal. The method, boiled down:
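H295R human adrenal cells pre-stimulated 48 h with 10 uM forskolin, then exposed 48 h to chemical (0.1% DMSO final). Estradiol in medium measured by HPLC-MS/MS after MTBE extraction and dansyl derivatization; bidirectional fit versus DMSO, concentrations not MTT-filtered.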

Assay [14] is described as follows: CEETOX_H295R_PROG_noMTC: CeeTox H295R High-throughput Steroidogenesis Assay for Progesterone (PROG), maximum tolerated concentration (MTC) filtered results only (AID 2283920; active means hit-call score of the fitted dose curve at least 0.9, where 1 is the maximum; inactive means score below 0.9). As to conditions: actives raise or lower the signal. The method, boiled down:
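H295R cells, prestimulated 48 h with 10 uM forskolin, exposed 48 h to chemical in 0.1% DMSO. Medium progesterone quantified by MTBE extraction and HPLC-MS/MS; bidirectional fit versus DMSO, concentrations not MTT-filtered.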

Assay [15] is described as follows: CEETOX_H295R_ESTRONE_noMTC: CeeTox H295R High-throughput Steroidogenesis Assay for Estrone, maximum tolerated concentration (MTC) filtered results only (AID 2283921; active means hit-call score of the fitted dose curve at least 0.9, where 1 is the maximum; inactive means score below 0.9). As to conditions: actives raise or lower the signal. The method in brief: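 H295R cells prestimulated 48 h with 10 uM forskolin, then exposed 48 h to chemical in 0.1% DMSO; medium estrone measured by HPLC-MS/MS after MTBE extraction and dansyl derivatization, fitted bidirectionally versus DMSO without MTT-based MTC filtering.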

A short description of assay [16]: CEETOX_H295R_TESTO_noMTC: CeeTox H295R High-throughput Steroidogenesis Assay for Testosterone (TESTO), maximum tolerated concentration (MTC) filtered results only (AID 2283924; active means hit-call score of the fitted dose curve at least 0.9, where 1 is the maximum; inactive means score below 0.9). To be noted: actives raise or lower the signal. The method in brief:
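H295R cells prestimulated 48 h with 10 uM forskolin, then exposed 48 h to chemicals in 0.1% DMSO final. Testosterone in medium quantified by MTBE extraction and HPLC-MS/MS; bidirectional fit versus DMSO, concentrations […] filtered by MTT-based maximum tolerated concentration.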

Molecules are shown by their SMILES. Inconclusive results are not listed. A structure can be active in one record and inactive in another. Active and inactive are the calls of the source. How the source made its calls, unless noted: active means hit-call score of the fitted dose curve at least 0.9, where 1 is the maximum; inconclusive means response in the unintended direction; inactive means score below 0.9.

frog Thyroid hormone Receptor alpha (TRa), thra-a (gene 397942), sequence (P15204 whole entry, looked up, the tested form may be a part): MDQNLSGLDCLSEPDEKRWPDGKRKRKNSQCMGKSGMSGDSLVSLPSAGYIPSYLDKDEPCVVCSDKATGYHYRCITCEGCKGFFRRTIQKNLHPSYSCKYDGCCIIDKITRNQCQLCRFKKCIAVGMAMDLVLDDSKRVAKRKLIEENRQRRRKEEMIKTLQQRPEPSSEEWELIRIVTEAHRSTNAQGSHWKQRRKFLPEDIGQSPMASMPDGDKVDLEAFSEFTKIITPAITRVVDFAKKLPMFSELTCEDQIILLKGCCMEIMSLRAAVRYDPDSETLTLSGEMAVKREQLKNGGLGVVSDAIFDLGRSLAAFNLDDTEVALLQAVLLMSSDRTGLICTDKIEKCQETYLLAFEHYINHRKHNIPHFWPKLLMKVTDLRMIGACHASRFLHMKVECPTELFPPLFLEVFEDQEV
human Thyroid hormone Receptor alpha (TRa), THRA (gene 7067), sequence (P10827 whole entry, looked up, the tested form may be a part): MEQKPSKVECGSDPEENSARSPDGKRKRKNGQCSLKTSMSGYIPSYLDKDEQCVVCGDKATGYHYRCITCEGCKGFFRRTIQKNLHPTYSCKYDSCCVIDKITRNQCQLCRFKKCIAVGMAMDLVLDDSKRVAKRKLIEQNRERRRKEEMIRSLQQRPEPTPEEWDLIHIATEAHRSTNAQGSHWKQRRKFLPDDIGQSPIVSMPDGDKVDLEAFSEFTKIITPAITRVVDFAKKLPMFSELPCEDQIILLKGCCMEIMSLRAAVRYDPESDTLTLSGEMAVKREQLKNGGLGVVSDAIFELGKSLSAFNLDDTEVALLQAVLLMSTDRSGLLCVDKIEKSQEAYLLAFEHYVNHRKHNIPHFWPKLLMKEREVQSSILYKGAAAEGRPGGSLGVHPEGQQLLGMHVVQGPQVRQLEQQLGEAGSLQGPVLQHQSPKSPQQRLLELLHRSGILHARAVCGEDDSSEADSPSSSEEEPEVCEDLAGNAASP

For `CC1(C)CCC(Cc2ccc(Cl)cc2)C1(O)Cn1cncn1` (stereo not drawn), the result in assay [1], in assay [2], in assay [3], in [4], in assay [5] and in assay [6] was inactive. The result in [7] was inactive.
Consider `CC(C)(c1ccc(OCC2CO2)cc1)c1ccc(OCC2CO2)cc1` (stereo not drawn), for which the result in assay [6] and in assay [7] was inactive.
Take `O=C(Nc1ccc2[nH]ccc2c1)c1cc2cc(F)ccc2n1Cc1cccc(F)c1`: the outcome in [6] and in assay [7] was inactive.
Regarding `O=C(O)CCC(F)(C(F)(F)F)C(F)(F)F`, in [6], the outcome was inactive.
`CC(C)(C)c1cc(O)ccc1O`: the compound was called inactive in assay [1], in [2], in [3], in assay [4], in assay [8] and in [5].
Take `C[C@]12CC[C@H](O)CC1=CC[C@@H]1[C@@H]2CC[C@]2(C)C(=O)CC[C@@H]12`: the compound was classed as inactive in assay [1], in assay [2], in [3] and in assay [5].
For `O=C1C2(Cl)C3(Cl)C4(Cl)C(Cl)(Cl)C5(Cl)C3(Cl)C1(Cl)C5(Cl)C24Cl` (stereo not drawn), the call in assay [1], in assay [2], in assay [3], in assay [4], in assay [8] and in assay [6] was inactive. Further, the outcome in [7] was inactive. The AC50 in assay [5] is 10 µM (active).
On to `Clc1ccc(C2(Cn3cncn3)CC(Br)CO2)c(Cl)c1` (stereo not drawn), for which the compound was classed as inactive in assay [1], in [2], in [3], in [9], in assay [4] and in [8]. In addition, the outcome in assay [5], in assay [6] and in assay [7] was inactive. For the same compound, the AC50 is 26.9 µM (active) in [2] and 5.44 µM (active) in assay [8].
For the compound `CC(C)(C)CC(C)(C)c1ccc(O)cc1`, the call in assay [2], in assay [3], in [8], in assay [5], in assay [6] and in assay [7] was inactive.
Take `O=C(O)C(F)(F)C(F)(F)C(F)(F)C(F)(F)C(F)(F)C(F)(F)C(F)(F)C(F)(F)C(F)(F)C(F)(F)F`: the outcome in [6] was inactive.
The same measure, in the same setting: as for `CC1(C)Cc2cccc(O)c2O1`, the entry is “inactive”.
As to `CC(C)C1CCC(Cc2ccc(Cl)cc2)C1(O)Cn1cncn1` (stereo not drawn), the compound was called inactive in [1], in assay [2], in assay [3], in assay [4], in assay [8] and in [5]. Besides, the figures for the half-maximal activity concentration (AC50) in assay [9], in [6] and in assay [7] were 42.8 µM (active), 20 µM (active) and 87.6 µM (active), respectively.
In the case of `C[C@H]1CCCC(=O)CCC/C=C/c2cc(O)cc(O)c2C(=O)O1`, the outcome in [1], in assay [2], in assay [3], in [9], in assay [4] and in assay [5] was inactive. The result in assay [6], in assay [10] and in assay [13] was inactive. For the same compound, the AC50 in assay [7] is 83.8 µM (active); in assay [11], 2.3 µM (active); in assay [12], 77.4 µM (active); in assay [14], 3.94 µM (active); in assay [15] it was 36.3 µM (active); in [16], 82.8 µM (active).

Usually AC50 stands for the concentration at which the activity in the assay is half-maximal.

For the origin of these results see PubChem BioAssay (EPA / NIEHS).
